# Most compounds without a hit are left out; they make up all but 11% or so of the library.
# ALDH1A1 block: ALDH1A1 (human) enzyme inhibition; P00352; Purified ALDH1A1, NADH fluorescence, propionaldehyde substrate; Potency, µM (titrated, usually from 75.3 µM), for inactives: at the top dose activity, negative = inhibition, most hits filed as inhibitors; 220,000 compounds, 7.3% hits;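 note: potency is the fitted concentration of half-maximal effect; plate controls were no enzyme wells and a reference inhibitor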
# HPGD block: inhibitors of human 15-hydroxyprostaglandin dehydrogenase (HPGD). P15428. purified HPGD, NADH fluorescence kinetic, PGE2 substrate. Potency, µM, inactives show top-dose activity change, negative = inhibition, usual class: inhibitors. 150,000 compounds, 4.3% hits; note: potency is the fitted concentration of half-maximal effect
# Target sequence (P15428 whole entry, looked up): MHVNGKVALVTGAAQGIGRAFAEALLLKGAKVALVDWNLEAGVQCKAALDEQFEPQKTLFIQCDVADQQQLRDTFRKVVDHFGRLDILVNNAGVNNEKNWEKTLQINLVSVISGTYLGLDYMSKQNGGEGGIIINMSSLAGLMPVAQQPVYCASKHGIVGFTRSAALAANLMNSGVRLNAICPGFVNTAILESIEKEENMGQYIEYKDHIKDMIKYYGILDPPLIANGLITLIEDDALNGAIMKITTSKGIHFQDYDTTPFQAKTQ
#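 NADH formation kinetics: reaction with 30 uM PGE2 and 1 mM NAD+ (final), 20 nM enzyme, Tris-HCl pH 8 with Tween 20, after 15 min compound preincubation at room temperature. Fluorescence change, last versus first of five reads.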
# PNC inhibitor: inhibitors of perinucleolar compartment assembly; AID 2417; activity change (PNC), negative = inhibition, % at 10 µM; PC3M PTB-GFP, PNC prevalence imaging, 16 h; stronger effect = lower value; 140,000 compounds, 3.1% hits;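 active = readout at or below -70, meaning at least 70% loss of cells showing the perinucleolar compartment, a nuclear body marking cancer cells; inconclusive = readout between -30 and a set limit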;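 note: plate controls were DMSO wells for no effect and camptothecin positive control wells for full effect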
#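 Compounds are pinned in duplicate onto adhered PC3M cells stably expressing GFP-tagged PTB and incubated 16 h at 37 C. Cells are then fixed, nuclei stained with Hoechst, and PNC-positive cells counted.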
# The depositor's hits bear a star; u = inconclusive; x = not tested or not shown; [ ] = remark or other dose. Unless noted, calls come from the whole dose curve; as a rule, active = well fitted inhibition curve with a large enough effect (not every such curve was filed as active); inconclusive = small, poorly fitted or top-dose-only effect, or another doubt; inactive = no such curve, though single readings can be large or run the other way. Unless noted, % is set by controls: 0 for no effect and ±100 for the full control effect.
SMILES,ALDH1A1 block,HPGD block,PNC inhibitor
NS(=O)(=O)c1cccc(NC(=O)CN2CCN(Cc3ccc4c(c3)OCO4)CC2)c1,13%,-11%,55
CC(OC(=O)CCc1nc2ccccc2c(=O)[nH]1)C(=O)Nc1ncc(Cl)cc1Cl (stereo not given),3%,x,x
O=C(NCc1cccnc1)c1sc2cc(Cl)ccc2c1Cl,2%,u,u
COc1c2c(cc3c1C(CC(O)C(C)C)N(C)CC3)OCO2 (stereo not given),7%,-2%,x
COc1ccccc1N1CCN(Cc2ccc(Br)o2)CC1,13µM*,-9%,12
COc1ccc(NC(=O)C2CCC(CNS(=O)(=O)c3cccs3)CC2)cc1OC (stereo not given),5µM*,x,x
CCOC(=O)c1ccc(N=C2C(=S)N(c3ccc(C(=O)OCC)cc3)C(=N)N2/N=C/c2ccccc2)cc1,2µM*,22µM*,-86*
CCN(CC(=O)Nc1cccc(C#N)c1)CC(=O)Nc1cccc(OC)c1,-2%,x,x
N#C/C(=N\Nc1cccc2ccccc12)c1nnc2n1CCCCC2,22%,18µM*,-113*
CCCC/C(C)=N/NC(=O)c1cn(-c2ccccc2)nc1-c1ccccc1,0.56µM*,-27%,-14
CCN1CCN(c2ccc(NC(=O)c3ccc4c(c3)[nH]c(=O)n4Cc3ccc(F)cc3)cc2)CC1,-1%,u,0
Cc1ccccc1C(=O)N1CCc2cc(-c3nc(NC(=O)Cc4ccc5c(c4)OCO5)sc3C)ccc21,6%,u,-9
COc1ccc(NC(=O)C2CCCO2)cc1Cl (stereo not given),u,16µM*,18
CCN(C1CCS(=O)(=O)C1)S(=O)(=O)c1cccs1 (stereo not given),9%,-8%,-107*
COc1cc2nc(CN(C)CC(=O)Nc3ccc(N4CCOCC4)cc3)[nH]c(=O)c2cc1OC,28µM*,u,-24
O=C(O)c1ccc(OCc2ccccc2)c(Cl)c1,-3%[13.5 µM],-7%,x
CC(OC(=O)c1ccc([N+](=O)[O-])s1)C(=O)Nc1ncc(Cl)cc1Cl (stereo not given),6.3µM*,-6%,66
CCC(=O)O[C@@]1(C(=O)SCF)[C@@H](C)C[C@H]2[C@@H]3C[C@@H](F)C4=CC(=O)C=C[C@@]4(C)[C@]3(F)[C@@H](O)C[C@]21C,12%[20.9 µM],-7%,x
CCOC(=O)Cn1c(=O)oc2cc(S(=O)(=O)Nc3ccc(N(CC)CC)cc3C)ccc21,u,28µM*,9
CCOc1ccc(/C=C2/SC(=O)NC2=S)cc1,u,13µM*,-21
O=C(/C=C/c1ccccc1)N1CCCN(C(=O)/C=C/c2ccccc2)CC1,5%,-3%,19
CCOc1ccc(-c2[nH]nc3c2C(c2ccc(O)cc2)C(C#N)=C(N)O3)cc1 (stereo not given),18µM*,-29%,u
Cc1cc(Nc2nn(C)c(N)c2C#N)ccc1F,4%,x,x
COc1ccc2c(c1)c(C(=O)CN1CCC(C(N)=O)CC1)c(C)n2C,-5%,-6%,4
CC(C)CC(OC(=O)c1cccs1)C(=O)NCc1ccco1 (stereo not given),u,-11%,-18
SMILES,ALDH1A1 block,HPGD block,PNC inhibitor
Cc1ccccc1-c1nnc2s/c(=C\c3ccc(N(C)C)cc3)c(=O)n12,0%,-9%,-17
Cc1ccc(C)c(N(CC(=O)NCCSCc2ccco2)S(C)(=O)=O)c1,3.5µM*,-14%,41
CCCN1C(=O)SC(CC(=O)Nc2ccc(Br)cc2)C1=O (stereo not given),u,-3%,-17
COc1ccc(OC)c(C2=NOC(C(=O)NCc3ccco3)C2)c1 (stereo not given),u,u,22
CCC(=O)NC(c1cccs1)c1cc(Cl)c2cccnc2c1O (stereo not given),6%,x,x
CCc1cccc2c(C(=O)C(F)(F)F)cn(CC(=O)N3CCOCC3)c12,-1%,x,x
CCn1c(O)c(N=NC(=O)CNc2ccc(C)cc2)c2ccccc21,-16%,-5%,7
CCN(CC)S(=O)(=O)c1ccc(OC)c(NC(=S)Nc2cccc(C)c2C)c1,25µM*,1%,9
O=c1c2ccccc2c(C=NCCO)c(O)n1-c1ccccc1,-14%,-12%,15
Cc1c(C(=O)N2CCCCC2)nnn1-c1nonc1N,7.9µM*,16µM*,u
NC(=O)c1ccc(-n2nnnc2SCc2ccccc2)cc1,5%,-17%,2
CN(C(=O)COC(=O)c1cc(S(=O)(=O)N2CCOCC2)c(Cl)cc1Cl)C1CCS(=O)(=O)C1 (stereo not given),-1%,x,x
CCCn1[nH]cc(SC)c(=O)c1=O,22µM*,-6%,u
Clc1ccc(-c2nnc3n2CCCCC3)cc1,-1%,16µM*,u
CCC(C)NC(=O)CCSc1ccc(C)cc1 (stereo not given),-2%,u,21
Cc1nc2c3ccccc3nc(SCC(=O)N3CC(C)CC(C)C3)n2n1 (stereo not given),7.1µM*,u,16
CC(C)Cc1nnc(NS(=O)(=O)c2ccc(Cl)cc2)s1,u,-6%,-9
Cc1ccc(CO)cc1,-1%,-16%,x
Cc1oc(-c2cccs2)nc1CN1CCC(c2ccccc2)CC1,-9%,x,x
CC(C)CCNC(=O)c1ccc(CS(=O)(=O)Cc2ccccc2F)o1,-4%,x,x
COC(=O)C1=C(N)OC2=C(C(=O)CCC2)C1c1cccnc1 (stereo not given),17%,x,x
CCOC(=O)c1cc2c(C)n(-c3ccc(N(C)C)cc3)c(C)c2cc(C(=O)OCC)c1=O,-6%,-7%,u
COc1ccccc1O,-7%,0%,x
CC1CCCCC1NC(=O)c1ccc(S(=O)(=O)NCC2CCCO2)cc1 (stereo not given),6%,x,x
O=C(CSc1nnc(-c2ccccc2Cl)n1Cc1ccco1)Nc1ccc2c(c1)OCCO2,10µM*,-13%,-96*
SMILES,ALDH1A1 block,HPGD block,PNC inhibitor
O=C(CSc1nnc(-c2ccncc2)n1Cc1ccco1)N1c2ccccc2Sc2ccc(Cl)cc21,-1%,-18%,-100*
Cc1nn(-c2ccccc2)c(Cl)c1/C=N/Nc1ccc(S(=O)(=O)Nc2ccccc2C(=O)O)cc1[N+](=O)[O-],u,16µM*,27
CC(=O)n1nc(-c2ccc(C)cc2)nc1NCc1ccc(F)cc1,9%,x,x
O=CN[C@@H](Cc1cnc[nH]1)C(=O)O,0%[13.5 µM],-6%,x
Cc1ccc(-n2ncc3c(NCCCN4CCCC4=O)ncnc32)c(C)c1,u,-26%,u
COc1cc(Br)cc2cc(C(=O)N3CCCCC3C)c(=O)oc12 (stereo not given),u,13µM*,1
CCCC[C@@H]1C[C@H]1C(NC(=O)c1cccs1)c1ccc(-c2ccccc2)cc1 (stereo not given in full),-3%,-7%,x
O=C(Nc1ccccc1)N1CC[C@@]2(CCCN(C(=O)c3ccco3)C2)C1,u,-6%,x
CCOc1ccc(-c2nnc3n2N=C(c2ccc(OC)cc2)CS3)cc1,5%,-7%,14
CC1(C)NC(=O)N(CCOCCOc2ccc3ccccc3c2Br)C1=O,-8%,-25%,-111*
Cc1ccc(S(=O)(=O)CCC(=O)OCC(=O)Nc2ncc(Cl)cc2Cl)cc1,u,u,-12
CC(=O)N(C)C(c1ccc(N(C)C)cc1)c1nnnn1-c1c(C)cccc1C (stereo not given),0%,-6%,-18
CCOC(=O)c1c(C)[nH]c(C(=O)OCCOc2ccccc2C)c1C,4%,-16%,8
O=C(OCc1cccc(F)c1)c1ccc2c(c1)-c1ccccc1C2=O,8%,-5%,-18
Cn1nnc2cc(C(=O)N3CCN(c4ccccc4)CC3)ccc21,21%,2%,u
O=C(c1scc2c1CCCC2)N1CCCCC1,-8%,8.9µM*,u
Cc1ccccc1C(=O)N/N=C1\SCC(=O)N1Cc1ccco1,1%,x,x
CCOc1ccccc1-n1c(=S)sc2c(=O)n(-c3ccccc3)c(=S)[nH]c21,-4%,x,x
Cc1ccc(C)c(OCC(=O)NCC(C)C)c1C,4%,-21%,-23
CCCn1c(C)nc2c(NCCCN(CC)CC)nc(C)nc21,-5%,-5%,x
Cc1cc(OCC(=O)N2CCc3ccccc3C2)c2c(-c3ccccc3)cc(=O)oc2c1,14µM*,-18%,u
Nc1nnc(N2CCCCC2)s1,25µM*,-1%,-30

# Assay outcomes as filed in PubChem.
